The panel holds about 83,000 compounds, 20% with a hit somewhere; the sample as a whole holds those more often.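 96-well plates, one dose, 48 hours. Percent growth reported; active if below 10.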 A number with no mark means an inactive call. Calls of active or inactive are those of the source.
Assays:
Test in all cases: NCI-60 one-dose screen, 48 h (100 = growth as untreated, 0 = no growth, -100 = all killed)
Details in all cases: 10 µM unless noted
SK-MEL-2 melanoma = tested on: SK-MEL-2 melanoma
SN12C renal = tested on: SN12C renal
UO-31 renal = tested on: UO-31 renal
TK-10 renal = tested on: TK-10 renal
ACHN renal = tested on: ACHN renal
CAKI-1 renal = tested on: CAKI-1 renal
A498 renal = tested on: A498 renal
CCRF-CEM leukemia = tested on: CCRF-CEM leukemia
MOLT-4 leukemia = tested on: MOLT-4 leukemia
EKVX NSCLC = tested on: EKVX NSCLC

Row | Compound | growth (SK-MEL-2 melanoma) | growth (SN12C renal) | growth (UO-31 renal) | growth (TK-10 renal) | growth (ACHN renal) | growth (CAKI-1 renal) | growth (A498 renal) | growth (CCRF-CEM leukemia) | growth (MOLT-4 leukemia) | growth (EKVX NSCLC) [%]
1 | CCn1cc(C(=O)O)c(=O)c2cc(F)c(N3CCN(S(=O)(=O)c4ccc(OC)c(OC)c4)CC3)cc21 | 91.8% | 101% | 62.1% | 100% | 93% | 99% | 90.4% | 99.7% | 78.9% | 
2 | C#CCN1C(=O)/C(=c2\sc3n(c2=O)NC2C(N=3)N(CC)C(=O)N2CC)c2ccccc21 (stereo unspecified) | 91.3% | 71% | 47.9% | 96.5% | 54.4% | 30.1% | 36.8% |  | 68.5% | 69.7
3 | Cn1c(-c2nonc2NC(=O)c2ccc(F)cc2)nc2ccccc21 | 112% | 102% | 91.2% | 124% | 112% | 105% | 85.6% | 105% | -1.74% (active) | 
4 | CCCCCC/C=C\CCCCCCCCOc1ccc(CCOP(=O)(O)OCC[N+](C)(C)C)cc1 | 91% | 91.4% | 83.2% | 23.5% | 91.7% | 36.9% | 95.6% |  | 54.1% | 95.3
5 | CCN(Cc1ccc(CN(CC)C(=O)C(Cl)(Cl)Cl)cc1)C(=O)C(Cl)(Cl)Cl | 89% | 97.8% | 78.7% | 96.1% | 91.1% | 72% | 82.6% |  | 29.9% | 68.3
6 | CCCCCc1c(C)[nH]c(/C=c2\[nH]/c(=C3/C=c4ccccc4=N3)cc2OC)c1C | -73.9% (active) | -51.4% (active) | -89.7% (active) | -47% (active) | -78.3% (active) | -38.7% (active) | -29.4% (active) | -19% (active) | -23.1% (active) | 
7 | COc1ccc(/C=C2\Oc3cc(OCCN4CCCC4)ccc3C2=O)c(OC)c1 | 101% | 92.2% | 81.2% | 115% | 95.7% | 92.4% | 88.5% |  | 86.7% | 98.1
8 | Nc1nc(-c2ccccc2)cs1 | 82.1% | 101% | 75.7% | 98.5% | 103% | 94% | 81.5% | 110% | 105% | 
9 | COc1cc2nc(Cl)nc(NCCO)c2cc1OC | 125% | 104% | 94.8% | 103% | 98.3% | 111% | 79.7% | 98.8% | 101% | 
10 | CCN(Cc1ccccc1)c1ccc(SC#N)cc1 | 104% | 87.9% | 32.9% | 102% | 63.5% | 92.6% | 86.9% | 13% | 59.5% | 
11 | CCN1C(=O)N(CC)C2C1NN=c1s/c(=C\c3cccc(F)c3)c(=O)n12 (stereo unspecified) | 51.5% | 31.5% | 50.8% | 61.8% | 29.1% | 40.8% | -15.3% (active) |  | 19.1% | 64.3
12 | Nc1c(C(=O)Nc2ccccc2)sc2nc3c(cc12)CCC3 | 86% | 85% | 80.9% | 96% | 96% | 81.5% | 80.7% | 89.7% | 90.3% | 
13 | COc1cccc(-n2cc(-c3nc(Cl)c4ccccc4n3)nn2)c1 | 89.5% | 95.2% | 78.3% | 105% | 112% | 99.1% | 72.9% | 103% | 104% | 
14 | COc1ccc(NC(=S)/N=c2\oc3c(OC)cccc3cc2-c2cc3ccccc3[nH]2)cc1 | 90.2% | 84.7% | 95.2% | 96% | 44.8% | 28.3% | 87.9% |  | 99.1% | 79.6
15 | COc1ccc(/C=C2\CCCC3=C2NC(C)=NC3c2ccc(OC)c(OC)c2)cc1OC (stereo unspecified) | 5.93% (active) | 5.95% (active) | 34.3% | 12.2% | 9.82% (active) | 5.12% (active) | 5.88% (active) | -20% (active) | -23.2% (active) | 
16 | CC(=O)Nc1ccc(S(=O)(=O)N2C(=O)CCC2C(=O)Nc2ccccc2)cc1 (stereo unspecified) | 43.9% | 40.4% | 14.1% | 27.5% | 30.4% | 9.53% (active) | 2.01% (active) | 17.7% | 28.8% | 
17 | COC12CC(=O)C(C(C)=O)=C(O)C1(C)c1c(O)c(C)c(O)c(C(C)=O)c1O2 (stereo unspecified) | 41.9% | 49.1% | 48.9% | 78.4% | 77.9% | 71.5% | 61.1% | 47.2% | 75.3% | 
18 | O=c1[nH]c(-c2cn(-c3ccc(Cl)cc3)nn2)nc2ccccc12 | 77.2% | 71.9% | 46.1% | 80.6% | 42.5% | 84.2% | 24.7% | 98.6% | 93.7% | 
19 | Cc1nc2sccn2c1-c1csc(Nc2ccccc2Cl)n1 | 33.9% | 57.1% | 42.4% | 61% | 58.9% | 34.6% | 31.5% | 48.6% | 17% | 
20 | COc1cc(OC)cc(-c2n[nH]nc2-c2ccc3c(c2)OCO3)c1 | 14.4% | 49.1% | 44.9% | 59.5% | 42.7% | 36.5% | -1.56% (active) | 10.4% | 31.3% | 
21 | CC(C)C(C(=O)CCN(C)C)c1ccc(Cl)cc1 (stereo unspecified) | 98.4% | 95.4% | 93.3% | 101% | 101% | 102% |  | 90.6% | 76.5% | 103
22 | COc1cc2nc(SCc3cc(OC)c(OC)c(OC)c3)n(Cc3ccccc3)c(=O)c2cc1OC | -9.82% (active) | 41.2% | 34.7% | 64.3% | 39.2% | 25.7% | -5.24% (active) | 23% | 16.7% | 
23 | COc1cc(C2C=C(C)N=C3SC=CN32)cc(OC)c1OC (stereo unspecified) | 115% | 105% | 90% | 107% | 115% | 96.9% | 106% | 105% | 102% | 
24 | C=CC(=O)N[C@H](/C=C/C(=O)OCC)Cc1ccc(-c2cc(Cl)cc(Cl)c2)cc1 | 90.4% | 88.6% | 56.7% | 89.1% | 90.1% | 79.4% |  | 79.3% | 74.3% | 91
25 | Cc1ccc(Nc2ncnc3c2sc2ncccc23)cc1 | 118% | 98.4% | 90.9% | 123% | 99.3% | 104% | 67% | 116% | 51.1% | 
26 | COc1cc(NS(C)(=O)=O)ccc1Nc1c2ccc([N+](=O)[O-])cc2nc2c(C)cccc12 | 25.4% | 2.9% (active) | -3.4% (active) | 5.21% (active) | -30.9% (active) | -21.2% (active) | -23.5% (active) | -11.8% (active) | -8.62% (active) | 
27 | c1ccc2nc(-c3ccc4ccccc4n3)ccc2c1 | 88% | 95.9% | 78.4% | 116% | 96.4% | 83.2% | 97.3% | 90% | 88.3% | 
28 | COc1cc2oc(-c3cccc(NC(=O)Nc4ccc5c(c4)OCO5)c3)cc(=O)c2c(OC)c1OC | 71.7% | 49.5% | 17.8% | 56% | 47.1% | 48.6% | 77.1% |  | 54.8% | 86.2
29 | CCN1C(=O)N(CC)C2C1NN=c1s/c(=C3\C(=O)N(C4CCCC4)c4ccccc43)c(=O)n12 (stereo unspecified) | 41.3% | 31.6% | 37.2% | 24.4% | 31.9% | 32.1% | -25.9% (active) |  | 7.37% (active) | 56.1

Source: PubChem BioAssay (NCI)
